# Where “and” joins values, the source holds several entries; their conditions need not be identical. Equal entries are not always repeated. Inconclusive results are not listed. Calls of active or inactive are those of the source. Unless noted, calls come from the whole dose curve; as a rule, active = well fitted cell-killing curve with a large enough effect; inconclusive = small, poorly fitted or top-dose-only effect, or effect the other way; inactive = flat fitted curve, though single readings scatter.
# Experiment: qHTS assay for cell viability of HEK293 cells (AID 743288); note: % is set by controls: 0 for no effect and ±100 for the full control effect; nearly all actives have a fitted effect of over 50% in size
# Conditions: ATP luminescence (CellTiter-Glo), 18 h; max response: stronger effect = lower value
# Outline: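 Parental HEK293 cells, 2,000 per well, preincubated at least 5 h at 37 C, then exposed to compounds in DMSO for 18 h at 37 C. Viability by CellTiter-Glo ATP luminescence after 30 min at room temperature.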
row,SMILES,max response
1,ClC1=C(Cl)[C@]2(Cl)[C@@H]3[C@@H]4C[C@@H]([C@H]5O[C@@H]45)[C@@H]3[C@@]1(Cl)C2(Cl)Cl,-27.3% (inactive)
2,CCCCCC[C@H]1C(=O)O[C@H](C)[C@H](NC(=O)c2cccc(NC=O)c2O)C(=O)O[C@@H](C)[C@@H]1OC(=O)CC(C)C,-27.4% (inactive)
3,C1CCC(NC2CCCCC2)CC1,4.88% (inactive) and 5.5% (inactive) and 0.405% (inactive)

# Experiment: qHTS assay for cell viability of the p53RE-bla HCT-116 cell line (AID 743292); note: nearly all actives have a fitted effect of over 55% in size; note: potency is the fitted concentration of half-maximal effect; for activity change, negative = cytotoxicity: % is set by controls: 0 for no effect and ±100 for the full control effect
# Conditions: p53RE-bla HCT-116 viability, ATP luminescence, 16 h; series mostly up to 95 µM; activity change, negative = cytotoxicity: at the top concentration
# Outline: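 ATP-based luminescent viability (CellTiter-Glo, 30 min RT) after 16 h compound treatment at 37 C of p53RE-bla HCT-116 cells, seeded at 4,000 cells/well and rested 5 h before dosing.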
SMILES,"activity change, negative = cytotoxicity",Potency
O=[N+]([O-])c1c2ccccc2cc2ccccc12,-2.25% (inactive),–
OCCCBr,-1.43% (inactive),–
Cc1cc(O)ccc1Cl,-6.83% (inactive),–
O=S(=O)(O)C(F)(F)C(F)(F)C(F)(F)C(F)(F)C(F)(F)C(F)(F)C(F)(F)C(F)(F)F,–,inactive
CCCCOC(=O)c1ccccc1C(=O)OCc1ccccc1,–,inactive
Nc1c(Cl)c(Cl)c(Cl)c(Cl)c1Cl,-0.498% (inactive),–
CS(=O)(=O)c1ccc(C(=O)C2C(=O)CCCC2=O)c([N+](=O)[O-])c1,6.72% (inactive),–
COc1ccc(C(c2ccc(OC)cc2)C(Cl)(Cl)Cl)cc1,–,inactive
CCOP(=O)(NC(C)C)Oc1ccc(SC)c(C)c1 (stereo not given),–,inactive
CCO/N=C(\CC)C1=C(O)CC(c2c(C)cc(C)cc2C)CC1=O (stereo not given),-12.4% (inactive),–
CCCN(CCC)c1c([N+](=O)[O-])cc(S(N)(=O)=O)cc1[N+](=O)[O-],-3.84% (inactive),–
CCCCCCCCc1ccc(O)cc1,–,inactive
CO/C=C(/C(=O)OC)c1ccccc1Oc1cc(Oc2ccccc2C#N)ncn1,-23.4% (inactive),–
Nc1ccc(N=Nc2ccccc2)cc1,8.2% (inactive),–
CN(C)[C@@H]1C(=O)C(C(N)=O)=C(O)[C@@]2(O)C(=O)C3=C(O)c4c(O)cccc4[C@@](C)(O)[C@H]3[C@H](O)[C@@H]12,–,inactive
Nc1ccc(Sc2ccc(N)cc2)cc1,–,inactive
Nc1ccc(Cl)cc1N,–,inactive

SMILES,"activity change, negative = cytotoxicity",Potency
ClC1=C(Cl)[C@]2(Cl)[C@@H]3[C@@H]4C[C@@H]([C@H]5O[C@@H]45)[C@@H]3[C@@]1(Cl)C2(Cl)Cl,-8.71% (inactive),–
COc1nn(CSP(=S)(OC)OC)c(=O)s1,-11.5% (inactive),–
C=CCC1=C(C)C(OC(=O)C2C(C=C(C)C)C2(C)C)CC1=O (stereo not given),–,inactive
CCCCC(CC)COC(=O)c1ccccc1C(=O)OCC(CC)CCCC (stereo not given),–,inactive
CC(=O)[O][Hg][c]1ccccc1,–,8.91 µM (active) and 10 µM (active)
O=[N+]([O-])/N=C1\NCCN1Cc1ccc(Cl)nc1,-15.2% (inactive),–
CCCCCCCCCCCCCCCC[N+](C)(C)C,7.03% (inactive),–
O=[N+]([O-])c1cc([N+](=O)[O-])c2ccccc2c1,7.82% (inactive),–
O=C(Nc1ccccc1-c1ccc(Cl)cc1)c1cccnc1Cl,-11.3% (inactive),–
O=C(O)C(Cl)Cl,–,inactive
Nc1ccc([N+](=O)[O-])cc1,-3.13% (inactive),–
COCCOCCO,–,inactive
C1CCC(NC2CCCCC2)CC1,–,inactive
CC(C)(C)C(O)C(Oc1ccc(Cl)cc1)n1cncn1 (stereo not given),2.16% (inactive),–
O=[N+]([O-])c1c(Cl)c(Cl)cc(Cl)c1Cl,3.25% (inactive),–
O=C(O)COc1ccccc1,-9.57% (inactive),–
C=CC(=O)NCNC(=O)C=C,–,inactive

# Experiment: qHTS profiling of the MIPE4 collection as inhibitors of Plasmodium falciparum (3D7) proliferation (AID 743344; call rule not given here;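 note: scaled between DMSO vehicle wells and 0.29 µM artemisinin as full inhibition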)
# Conditions: P. falciparum 3D7 in erythrocytes, SYBR Green DNA fluorescence, 72 h; at 28.5 µM (top of the series)
# Outline: (§1)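 Erythrocytes infected with P. falciparum (0.3% parasitemia, 2.5% hematocrit) incubated with compounds 72 h at 37 C, 5% CO2. Lysis with saponin/Triton buffer containing SYBR Green I, overnight at room temperature in the dark; DNA fluorescence (485/535 nm) normalised to 0.29 uM artemisinin and DMSO.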
row,SMILES,"parasite growth, % of DMSO control [%]"
1,CC(=O)Nc1ccc(OC[C@](C)(O)C(=O)Nc2ccc([N+](=O)[O-])c(C(F)(F)F)c2)cc1,70.7
2,NC1=NC(=O)N2CC12 (stereo not given),49.2
3,CN(C)[C@@H]1C(=O)C(C(N)=O)=C(O)[C@@]2(O)C(=O)C3=C(O)c4c(O)cccc4[C@@](C)(O)[C@H]3[C@H](O)[C@@H]12,29.4

# Experiment: qHTS profiling of the MIPE4 collection as inhibitors of Plasmodium falciparum (DD2) proliferation (AID 743345; call rule not given here)
# Conditions: P. falciparum Dd2 in erythrocytes, SYBR Green DNA, 72 h; at 28.5 µM (top of the series) unless noted
# Outline: as §1
row,SMILES,"parasite growth remaining, % of DMSO control (lower = more inhibition) [%]"
1,CC(=O)Nc1ccc(OC[C@](C)(O)C(=O)Nc2ccc([N+](=O)[O-])c(C(F)(F)F)c2)cc1,88.6
2,NC1=NC(=O)N2CC12 (stereo not given),93.9
3,CN(C)[C@@H]1C(=O)C(C(N)=O)=C(O)[C@@]2(O)C(=O)C3=C(O)c4c(O)cccc4[C@@](C)(O)[C@H]3[C@H](O)[C@@H]12,45.1
4,CCCCCC[C@H]1C(=O)O[C@H](C)[C@H](NC(=O)c2cccc(NC=O)c2O)C(=O)O[C@@H](C)[C@@H]1OC(=O)CC(C)C,17.3
5,C=CCON=C(C[C@H]1O[C@@H]2O[C@]3(C)CC[C@@H]4[C@H](C)CC[C@@H]([C@H]1C)[C@@]24OO3)[C@H]1O[C@@H]2O[C@]3(C)CC[C@H]4[C@H](C)CC[C@@H]([C@@H]1C)[C@@]24OO3,7.38

# Experiment: qHTS profiling of the MIPE4 collection as inhibitors of Plasmodium falciparum (DD2) proliferation (Rep 2) (AID 743346; call rule not given here)
# Conditions: P. falciparum Dd2 in erythrocytes, SYBR Green DNA, 72 h; at 28.5 µM (top of the series)
# Outline: as §1
row,SMILES,"parasite growth, % of control (lower = inhibition) [%]"
1,CC(=O)Nc1ccc(OC[C@](C)(O)C(=O)Nc2ccc([N+](=O)[O-])c(C(F)(F)F)c2)cc1,88.3
2,NC1=NC(=O)N2CC12 (stereo not given),46.3
3,CN(C)[C@@H]1C(=O)C(C(N)=O)=C(O)[C@@]2(O)C(=O)C3=C(O)c4c(O)cccc4[C@@](C)(O)[C@H]3[C@H](O)[C@@H]12,32
4,CCCCCC[C@H]1C(=O)O[C@H](C)[C@H](NC(=O)c2cccc(NC=O)c2O)C(=O)O[C@@H](C)[C@@H]1OC(=O)CC(C)C,14.5
5,C=CCON=C(C[C@H]1O[C@@H]2O[C@]3(C)CC[C@@H]4[C@H](C)CC[C@@H]([C@H]1C)[C@@]24OO3)[C@H]1O[C@@H]2O[C@]3(C)CC[C@H]4[C@H](C)CC[C@@H]([C@@H]1C)[C@@]24OO3,16.3

# From PubChem BioAssay (NCATS)
